Measured values: PubChem BioAssay (NCI)
This is part of a sample that, as a whole, favours compounds with a hit. Of some 83,000 tested, about 20% had one in any assay.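 For each line, cells grew in 96-well plates with the test compound present at a single concentration for 48 hours.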 A number with no mark means an inactive call. Activity calls are given as the source filed them. Rule for the calls: active = growth percent below 10; inactive = the rest.

How the values were obtained:
Test in all cases: NCI-60 one-dose screen, 48 h (100 = growth as untreated, 0 = no growth, -100 = all killed)
Details in all cases: 10 µM unless noted
T-47D breast = test system: T-47D breast
BT-549 breast = test system: BT-549 breast
MDA-MB-435 melanoma = test system: MDA-MB-435 melanoma
SW-620 colon = test system: SW-620 colon
MCF7 breast = test system: MCF7 breast
HCT-116 colon = test system: HCT-116 colon
HCC-2998 colon = test system: HCC-2998 colon
KM12 colon = test system: KM12 colon

**Q.** How did the growth (T-47D breast) turn out when `COc1ccc(-c2cc(-c3ccc(Cl)cc3)nc(NCCCCNc3ccnc4cc(Cl)ccc34)n2)cc1` was run?
**A.** 78.1%

**Q.** And the growth (BT-549 breast)?
**A.** 85.5%

**Q.** And the growth (MDA-MB-435 melanoma)?
**A.** 93.8%

**Q.** And the growth (SW-620 colon)?
**A.** -61.8% (active)

**Q.** And the growth (MCF7 breast)?
**A.** -69.3% (active)

**Q.** What about the growth (HCT-116 colon) of the same compound?
**A.** 23.4%

**Q.** What about the growth (HCC-2998 colon) of the same compound?
**A.** 26.1%

**Q.** What about the growth (KM12 colon) of the same compound?
**A.** 76.2%

**Q.** How did the growth (T-47D breast) turn out when `Cc1ccc(NCCN2CCCCC2)c2c(=O)c3ccccc3sc12` was run?
**A.** 28.7%

**Q.** And the growth (BT-549 breast)?
**A.** 58.6%

**Q.** And the growth (MDA-MB-435 melanoma)?
**A.** 31.4%

**Q.** And the growth (SW-620 colon)?
**A.** 15.3%

**Q.** And the growth (MCF7 breast)?
**A.** -3.15% (active)

**Q.** What about the growth (HCT-116 colon) of the same compound?
**A.** 18%

**Q.** And the growth (HCC-2998 colon)?
**A.** 33.3%

**Q.** And the growth (KM12 colon)?
**A.** 32.6%

**Q.** Which results are given for `CC(C)(C)c1cc(C(=O)N2CCC(C(=O)NCCN)CC2)cc(C(C)(C)C)c1`?
**A.** growth (T-47D breast): 78.8%; growth (BT-549 breast): 95.4%; growth (MDA-MB-435 melanoma): 98%; growth (SW-620 colon): 103%; growth (MCF7 breast): 92%; growth (HCT-116 colon): 99.4%; growth (HCC-2998 colon): 106%; growth (KM12 colon): 105%

**Q.** `O=C(Nc1ccc(C(=O)/C=C/c2ccc(N3CCOCC3)cc2)cc1)Nc1ccc([N+](=O)[O-])cc1` was tested. Which growth (T-47D breast) did it give?
**A.** 72.8%

**Q.** What about the growth (BT-549 breast) of the same compound?
**A.** 108%

**Q.** What about the growth (MDA-MB-435 melanoma) of the same compound?
**A.** 96%

**Q.** What about the growth (SW-620 colon) of the same compound?
**A.** 99.7%

**Q.** And the growth (MCF7 breast)?
**A.** 76.3%

**Q.** And the growth (HCT-116 colon)?
**A.** 97.3%

**Q.** What about the growth (HCC-2998 colon) of the same compound?
**A.** 109%

**Q.** And the growth (KM12 colon)?
**A.** 89.4%

**Q.** Which growth (T-47D breast) does the source give for `CN(C)c1cc(NN=C(c2ccc(O)cc2)c2ccc(O)cc2)c([N+](=O)[O-])cc1[N+](=O)[O-]` here?
**A.** 19.1%

**Q.** What about the growth (BT-549 breast) of the same compound?
**A.** 115%

**Q.** And the growth (MDA-MB-435 melanoma)?
**A.** 84.9%

**Q.** And the growth (SW-620 colon)?
**A.** 108%

**Q.** What about the growth (MCF7 breast) of the same compound?
**A.** 27.2%

**Q.** What about the growth (HCT-116 colon) of the same compound?
**A.** 33.2%

**Q.** What about the growth (HCC-2998 colon) of the same compound?
**A.** 59.1%

**Q.** And the growth (KM12 colon)?
**A.** 92%

**Q.** `CCC(Br)(CC)C(=O)c1ccc(OCC(=O)O)c(Cl)c1Cl` was tested. Which growth (T-47D breast) did it give?
**A.** 112%

**Q.** And the growth (BT-549 breast)?
**A.** 79.1%

**Q.** And the growth (MDA-MB-435 melanoma)?
**A.** 101%

**Q.** And the growth (SW-620 colon)?
**A.** 112%

**Q.** And the growth (MCF7 breast)?
**A.** 92.8%

**Q.** What about the growth (HCT-116 colon) of the same compound?
**A.** 102%

**Q.** And the growth (HCC-2998 colon)?
**A.** 91.5%

**Q.** What about the growth (KM12 colon) of the same compound?
**A.** 103%
